In the library only some 3.2% were active in any assay of this set; here they are far more common.
MsrA act: bovine methionine sulfoxide reductase A activation; purified bovine MsrA, absorbance read-out; AID 602163; hit rate 0.3% among 360,000; activation, % at 10.6 µM; in the data active means activation above about 7.5%
DAGLB inhibitor: diacylglycerol lipase beta (human) inhibition; Q8NCG7; HEK293T DAGLB membrane lysate, EnzChek fluorogenic substrate; inhibition, % at 5.17 µM; hit rate 0.059% among 340,000; AID 504411; in the data active means inhibition above about 34%
NadD inh: blocks S. aureus nicotinate mononucleotide adenylyltransferase; purified NadD enzyme, colorimetric absorbance read-out; inhibition, % at 20 µM; hit rate 0.78% among 360,000; AID 602399; in the data active means inhibition above about 26%
Pemphigus Ab inh: blocks pemphigus antibody binding to human desmoglein-3. hit rate 0.48% among 310,000. binding (percent of control), % at 10 µM. P32926. DSG3-coupled beads, scFv-anti-DSG3-GFP binding, flow cytometry; hits give low values. AID 588358;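 active means binding more than 3 SD below its plate's average and above zero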;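 further: hits lower antibody fragment binding to DSG3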
rCAG binder: molecules binding r(CAG) RNA repeats; r(CAG) RNA repeat, TO-PRO-1 dye displacement fluorescence; inhibition, % at 3 µM; hit rate 1.3% among 370,000;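 active means inhibition above the plate cutoff, the mean of all test compounds on that plate plus 3 SD, cut at about 35% in these data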;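 further: higher means more dye released from RNA so lower well fluorescence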
MsrA inhibitor: bovine MsrA inhibition. purified bovine MsrA, absorbance read-out. inhibition, % at 15.5 µM. hit rate 0.75% among 360,000
MsrA conf: bovine MsrA inhibition, confirmed; hit rate 41% among 2,300; inhibition, % at 15.5 µM; AID 651822; purified bovine MsrA, absorbance read-out; shares compounds with MsrA inhibitor;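 further: coupled to thioredoxin reductase with NADPH and selenocystamine and DMSO as substrate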
Of the large screens only hits and unclear results are named; the others gave an inactive call (follow-up assays come after a bar, where shown). Unless noted, no stated cut-off is given here; in the data, active means inhibition above about 4.5%; inactive means the rest.

COc1cccc(N=CC2=C(O)CC(C)(C)CC2=O)c1	MsrA inhibitor 6.2 | MsrA conf inactive
Cc1ccc(/C=N/N=C2/NC(=O)C(CC(=O)N3CCOCC3)S2)cc1 (stereo unspecified)	MsrA inhibitor 5.8 | MsrA conf inactive
Oc1[nH]c2ccccc2c1C=Nc1ccccc1	MsrA inhibitor 5.1 | MsrA conf inactive
CN(C(=O)c1cccc(NC(=O)Cc2ccc(NC(=O)C3CCN(C(=O)CCc4ccccc4)CC3)cc2)c1)C1CCCCC1	none
CC(=O)c1sc(NC(=O)c2ccc(Br)o2)nc1C	MsrA inhibitor 5.6 | MsrA conf inactive
C/C(=N\N=C1\NC(=O)C(CC(=O)Nc2ccc(Cl)cc2)S1)c1ccco1 (stereo unspecified)	MsrA inhibitor 4.8 | MsrA conf 4.8
C/C(=N\NC(=O)c1ccc(N/N=C(\C)c2ccncc2)cc1)c1ccncc1	MsrA inhibitor 5.8 | MsrA conf 6.2
C/C(=C\c1ccc(C)o1)C(=O)c1c(C)cc(C)[nH]c1=O	MsrA inhibitor 7.3 | MsrA conf inactive
COc1ccc(-n2nc(C(=O)N(C)C)nc2-c2ccccc2)cc1	none
CCCCNC(=O)c1cc2c(-c3ccc(Cl)cc3)nn(C)c2s1	none
CNc1ncnc(Sc2nc(N)nc3nc[nH]c23)c1[N+](=O)[O-]	MsrA inhibitor 5.3 | MsrA conf 5.5
CN1/C(=C\C=Nc2cc(S(=O)(=O)N3CCOCC3)ccc2N2CCOCC2)C(C)(C)c2ccccc21	MsrA inhibitor 7.6 | MsrA conf inactive
O=C(CCc1nc2ccccc2c(=O)[nH]1)OCc1cccc(C(F)(F)F)c1	none
Oc1ccc(/C=N\Nc2nncc(-c3ccccc3)n2)cc1	MsrA inhibitor 5.8 | MsrA conf inactive
c1ccc(-c2nc3nc4ccccc4nc3n2CC2CCCO2)cc1 (stereo unspecified)	MsrA inhibitor 5.2 | MsrA conf 5.2
Cc1ccc2nc(N3C(=O)C(O)=C(C(=O)c4ccco4)C3c3cccs3)sc2c1 (stereo unspecified)	none
CN(/N=C/C=C/c1ccccc1)c1cc(=O)n(C)c(=O)[nH]1	MsrA inhibitor 12 | MsrA conf 9.1
O=C1CC(C(=O)Nc2ccc(F)cc2)S/C(=N\N=C\c2ccco2)N1 (stereo unspecified)	MsrA inhibitor 6.3 | MsrA conf 5.0
O=C(/C(C=Nc1cccc(C(F)(F)F)c1)=C(/O)c1ccco1)C(F)(F)F	none
CCOC(=O)C(=O)C1=CN(Cc2ccccc2)C=C(C#N)C1	none
CCCCN(c1ccccc1)S(=O)(=O)c1ccc2c(c1)CCN2C(=O)CCC(=O)O	none (no result: Pemphigus Ab inh)
Oc1[nH]c2ccccc2c1C1=NCCCC1	MsrA inhibitor 4.9 | MsrA conf inactive
CC(C)CN1C(=O)[C@@]2(CC(=O)N(C)C2c2ccccc2)c2cc(-n3cc(-c4ccccc4)nn3)ccc21 (stereo partly specified)	none (no result: MsrA act, DAGLB inhibitor, NadD inh, Pemphigus Ab inh, MsrA inhibitor)
Cc1ccc(NC(=O)c2cc(NC(=O)C3CC=CCC3C(=O)O)ccc2N2CCOCC2)cc1 (stereo unspecified)	none
CCOc1cc(/C=C/c2nc3ccccc3c(=O)[nH]2)ccc1O	none
COc1ccc(/C=N/NC(=O)c2cc3cc(OC)c(OC)cc3[nH]2)cc1	MsrA inhibitor 5.3 | MsrA conf 7.8
CCNC(=S)NNC(=O)c1cc(-c2cccc(OCC)c2)nc2ccccc12	none
CCCCCCn1cc(CN2CC(N(C)CCC)CS2(=O)=O)nn1 (stereo unspecified)	none (no result: DAGLB inhibitor, Pemphigus Ab inh)
CC1NC(=O)c2ccccc2-n2c1nc1cc(F)ccc1c2=O (stereo unspecified)	none (no result: MsrA act, DAGLB inhibitor, NadD inh, Pemphigus Ab inh)
CC(/C=C/c1ccc2c(c1)OCO2)=N/NC(=O)c1ccncc1	MsrA inhibitor 5.6 | MsrA conf 8.6
CC(=O)Nc1ccc(C=NNC(=O)c2ccc(NS(=O)(=O)c3cccs3)cc2)cc1	MsrA inhibitor 4.8 | MsrA conf 7.1
O=C1CS/C(=N/N=C/c2cccs2)N1	MsrA inhibitor 6.4 | MsrA conf inactive
CCCCC(CC)C(=O)Nc1cc(C(=O)NCc2ccc(C)cc2)ccc1N1CCC2(CC1)CC(c1cccc(Br)c1)=NO2 (stereo unspecified)	none
CCN(CC)c1ccc(/C=N/NC(=O)C2CC2)cc1	MsrA inhibitor 5.8 (no result: Pemphigus Ab inh) | MsrA conf 5.5
O=C(/C(C=Nc1ccc(Br)cc1)=C(/O)c1ccco1)C(F)(F)F	MsrA inhibitor 4.8 | MsrA conf inactive
CCCCOc1ccc(C(=O)N/C(=C/C=C/c2ccccc2)C(=O)NC)cc1	none
COc1ccc(/C=N/OC/C(O)=C(\C#N)c2nc3ccccc3[nH]2)cc1	none
Clc1ccc(/C=N/Nc2ncnc3nc[nH]c23)cc1	none
Cc1ccc(Nc2n[nH]c(C)c2[N+](=O)[O-])cc1C	MsrA inhibitor 11 (no result: Pemphigus Ab inh) | MsrA conf 8.2
COc1cccc(/C(C)=N/Nc2ccc(S(=O)(=O)N3CCCCC3)cn2)c1	MsrA inhibitor 4.8 | MsrA conf inactive
C=CCc1c(C)nc(C)nc1N/N=C/c1ccc([N+](=O)[O-])cc1	MsrA inhibitor 7.0 | MsrA conf inactive
O=C(N/N=C/c1ccc(O)cc1O)c1ccncc1	MsrA inhibitor 4.9 | MsrA conf inactive
COc1ccc(NC(=S)NCC2CCCO2)c(C)c1 (stereo unspecified)	none
Nc1ccc(-c2nc3ccccc3s2)cn1	MsrA inhibitor 5.3 | MsrA conf inactive
OC(c1ccccc1)(c1ccccc1)C1CCN(CCCOc2cccc(F)c2)CC1	none (no result: MsrA act, DAGLB inhibitor, NadD inh, Pemphigus Ab inh)
CCC(C)Cn1cnc2c(Sc3c([N+](=O)[O-])ncn3C)nc(N)nc21 (stereo unspecified)	MsrA inhibitor 4.9 | MsrA conf 4.9
O=C(NCc1ccco1)/C(=C\C=C\c1ccccc1)NC(=O)c1ccccc1Br	MsrA inhibitor 5.0 | MsrA conf inactive
COC(=O)/C=C1\S/C(=N/N=C/c2ccco2)NC1=O	MsrA inhibitor 4.7 | MsrA conf inactive
COC(=O)[C@]12CCCCC=C1N(Cc1ccc(OC)cc1)C(=O)[C@@H]2CC(=O)NCc1ccc(C)o1	none (no result: MsrA act, DAGLB inhibitor, NadD inh, Pemphigus Ab inh, MsrA inhibitor)
O=C(NC1=C(Nc2ccc(Cl)cc2)C(=O)c2ccccc2C1=O)c1ccccc1	none
COC(=O)[C@@]12C[C@@H](CC(=O)N3CCSCC3)C(=O)N(Cc3ccc4c(c3)OCO4)C1=CCC(C)(C)C2	none (no result: MsrA act, DAGLB inhibitor, NadD inh, Pemphigus Ab inh)
CCCCCCCCCC1(CC(=O)OCC)SCCN1C(N)=O (stereo unspecified)	none
O=c1oc(CCCO)cc2ccc(C#Cc3ccsc3)cc12	none
Cc1cccc(C(=O)Nc2ccc(C(=O)N/N=C/c3ccc(C)o3)cc2)c1	MsrA inhibitor 6.4 | MsrA conf inactive
CN(C)C1=NC(=O)/C(=C\c2ccccc2)S1	MsrA inhibitor 6.5 | MsrA conf inactive

Bioassay records as filed in PubChem.
